Where a name gives a salt, the structure may show the parent alone.

In the supplement of paper PMC12024424 one finds growth reduction data, which are given here for six compounds.

This assay relates to Staphylococcus aureus Sa2 (MRSA, cystic fibrosis isolate). The experiment in a line: growth reduction vs untreated control (viable cell count); higher = stronger antibacterial activity; extreme values may be limits of the assay. The following applies: 0.1 mM; 24 h. The procedure:
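Single-dose screen of the MedChem Express Drug Repurposing Library (0.1 mM, 1% DMSO) against planktonic MRSA S. aureus Sa2 (CF isolate) in TSB in 96-well plates, 37 °C aerobic, 24 h. Assays were run in triplicate and repeated twice.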
As for `CCOC(=O)N1CCC(=C2c3ccc(Cl)cc3CCc3cccnc32)CC1` [Loratadine], the growth reduction worked out at 100%. Then `CCCCc1oc2ccccc2c1C(=O)c1cc(I)c(OCCN(CC)CC)c(I)c1` [Amiodarone (hydrochloride)], with 98%. Then `CC(=O)Oc1cc(C)c(OC(C)=O)c2ccccc12` [Vitamin K4], with 97%. The result for `CC(C)(C)Cn1c(N)nc2ccc(-c3[nH]c(C(C)(C)C)nc3-c3ccc(F)cc3)nc21` [Ralimetinib dimesylate] reads 97%; that for `CCCCCCCC/C=C/CCCCCCCC(=O)OC[C@H]1O[C@@H](n2ccc(N)nc2=O)C(F)(F)[C@@H]1O` [Gemcitabine (elaidate)], 100%. For the compound `Cc1c(C)c2c(c(C)c1O)CCC(C)(COc1ccc(CC3SC(=O)NC3=O)cc1)O2` (stereo unspecified) [Troglitazone], the growth reduction was determined as 100%.
